High-throughput results: PubChem, several laboratories
Only some compounds are listed: those with a hit (about 2.3% of all), similar ones and a draw of the others.
Mcl1-Bid inh = Mcl-1/Bid binding inhibitors, primary screen, biochemical, TR-FRET, 1536-well | TR-FRET Mcl-1/Bid-Dy647 peptide binding | hit rate 0.97% among 220,000 | inhibition, % at 21.7 µM;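 active = compounds that cut the binding signal by more than half at the single screening dose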;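 also: His-tagged Mcl-1 with europium anti-His antibody binding Bid BH3 peptide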
Bcl-xL primary = inhibitors of human Bcl-xL, primary screen, biochemical, fluorescence polarization, HTS; Bcl-2-like protein 1 (Homo sapiens), Q07817; GST-Bcl-xL / FITC-Bim BH3 peptide fluorescence polarization; inhibition, % at 10.9 µM; hit rate 0.7% among 320,000;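 active = inhibition above the mean of all tested compounds plus 3 SD, cutoff set per campaign, cut at about 30% in these data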;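 also: inhibitors lower millipolarization by displacing the labeled peptide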
Target sequence (Q07817 whole entry, looked up): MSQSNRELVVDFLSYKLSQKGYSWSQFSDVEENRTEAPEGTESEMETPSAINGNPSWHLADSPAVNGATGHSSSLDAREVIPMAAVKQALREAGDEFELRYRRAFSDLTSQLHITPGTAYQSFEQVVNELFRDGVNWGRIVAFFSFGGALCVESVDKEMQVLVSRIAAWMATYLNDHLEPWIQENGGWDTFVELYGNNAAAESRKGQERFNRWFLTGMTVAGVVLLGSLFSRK
MCL1-BIM inh = inhibitors of MCL1 binding to BIM-BH3, primary screen, biochemical, fluorescence polarization; Induced myeloid leukemia cell differentiation protein Mcl-1 (Homo sapiens), Q07820; AID 2057, 2009; inhibition, % at 10.9 µM; hit rate 0.68% among 320,000; GST-MCL1 / FITC-Bim-BH3 fluorescence polarization;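 active = inhibition above the mean inhibition of all tested compounds plus 3 SD, set per campaign, cut at about 40% in these data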;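 also: higher means more loss of mP so more displacement of Bim peptide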
GLD-1 RNA inh = GLD-1/TGE RNA complex disruptors, primary screen, biochemical, fluorescence polarization; Female germline-specific tumor suppressor gld-1 (Caenorhabditis elegans), Q17339; purified GLD-1 + fluorescein TGE RNA; inhibition, % at 5.96 µM; hit rate 0.44% among 320,000;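 active = percent inhibition above a per-plate cutoff, the plate mean of test compounds plus 3 SD, cut at about 30% in these data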
Target sequence (Q17339 whole entry, looked up): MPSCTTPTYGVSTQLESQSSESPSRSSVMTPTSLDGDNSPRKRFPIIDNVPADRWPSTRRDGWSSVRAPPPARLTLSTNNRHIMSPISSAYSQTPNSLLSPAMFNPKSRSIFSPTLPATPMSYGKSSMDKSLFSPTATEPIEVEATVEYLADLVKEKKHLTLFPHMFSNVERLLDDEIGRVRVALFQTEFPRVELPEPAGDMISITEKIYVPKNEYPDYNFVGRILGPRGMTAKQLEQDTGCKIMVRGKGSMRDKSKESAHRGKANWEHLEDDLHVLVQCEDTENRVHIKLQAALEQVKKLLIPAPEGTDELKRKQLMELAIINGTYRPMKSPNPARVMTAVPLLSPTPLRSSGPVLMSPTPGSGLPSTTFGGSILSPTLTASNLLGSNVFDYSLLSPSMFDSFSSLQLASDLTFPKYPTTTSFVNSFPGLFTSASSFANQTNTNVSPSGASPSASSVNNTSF
Mcl-1 Bim block = inhibitors of Bim peptide binding to Mcl-1, primary screen, biochemical, bead-based flow cytometry, multiplex; Induced myeloid leukemia cell differentiation protein Mcl-1 (Homo sapiens), Q07820; Bim peptide-Mcl-1 binding; inhibition, % at 10 µM; hit rate 0.1% among 190,000; AID 1009, 2008; in the data active = inhibition above about 40%
Mcl1-Noxa inh = Mcl-1/Noxa binding inhibitors, primary screen, biochemical, TR-FRET, 1536-well | inhibition, % at 21.7 µM | hit rate 1.5% among 220,000 | Induced myeloid leukemia cell differentiation protein Mcl-1 (Homo sapiens), Q07820 | AID 1022, 2008 | TR-FRET Mcl-1/Noxa peptide binding, 2 h;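 active = compounds that cut the protein-peptide binding signal by more than 50% relative to plate controls in a single-dose test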;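 also: His-tagged Mcl-1 with rhodamine Noxa BH3 peptide and terbium anti-His antibody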
Large screens that a line does not name were inactive.

COc1ccc(-c2nn(CCC(=O)O)cc2/C=C2\SC(N)=NC2=O)cc1OC	Mcl1-Noxa inh 90
Cc1ccc(Cl)c(OCCCN(C)Cc2ccccc2)c1	Mcl1-Bid inh 77.4 (no result: Mcl-1 Bim block)
COc1cccc(-n2nnc3c(=O)n(CC(=O)NC4CCCC4)cnc32)c1	Mcl1-Noxa inh 52
O=C(Nc1cnn(C23CC4CC(CC(C4)C2)C3)c1)c1cnn2c(C(F)(F)F)cc(-c3ccco3)nc12	Mcl1-Bid inh 79.2
Cc1cc(SCC(=O)N/N=C/c2ccc(O)cc2O)nc2ccccc12	none (no result: Mcl1-Bid inh, Mcl-1 Bim block, Mcl1-Noxa inh)
COc1cc2[nH]c(=S)n(C3CC3)c(=O)c2cc1OC	none
Clc1ccc2c(N/N=C/c3cccc(Br)c3)ccnc2c1	Mcl1-Bid inh 60.5
Cc1cccc(NC(=O)C2CC(=O)N/C(=N/N=C/c3ccco3)S2)c1 (stereo unspecified)	none
O=C(C1CCN(c2nc(-c3ccccc3)nc3c2CCC3)CC1)N1CCC(O)CC1	none (no result: Mcl1-Bid inh, Mcl-1 Bim block, Mcl1-Noxa inh)
N/C(=N\N=C/c1ccc(Br)cc1)N/N=C\c1ccc(Br)cc1	Mcl-1 Bim block 40.0
CCOC(=O)/C=C(\C)Sc1cc(=O)oc2ccccc12	none
CN(C)CCN(C(=O)c1ccccc1Cl)c1nc2c(Cl)cccc2s1	Mcl1-Bid inh 57.4
Cc1cc(=O)c(C(=O)c2ccccc2)c(C)o1	Bcl-xL primary 37.1 (no result: Mcl1-Bid inh, Mcl-1 Bim block, Mcl1-Noxa inh)
O=C(O)CCc1nc(-c2ccccc2)no1	none
C/C(=N\NS(=O)(=O)c1ccc(Br)cc1)c1ccc2c(c1)OCO2	none (no result: Mcl1-Bid inh, Mcl-1 Bim block, Mcl1-Noxa inh)
Cc1cc(C)n(CC(=O)NNC(=O)c2cncc(Br)c2)n1	none (no result: Mcl1-Bid inh, Bcl-xL primary, MCL1-BIM inh, Mcl-1 Bim block, Mcl1-Noxa inh)
Cc1ccc(/C=C2\SC(=S)N(Cc3ccccc3)C2=O)o1	Mcl1-Noxa inh 90
COc1cccc(C(=O)Nc2ccc(C(=O)c3ccccc3)cc2)c1	none (no result: Mcl1-Bid inh, Mcl-1 Bim block, Mcl1-Noxa inh)
CCn1c(-c2cccc(Br)c2)n[nH]c1=S	Mcl1-Bid inh 96.7
CNc1ccc(Br)cc(C(=O)/C=C/c2cccc(Cl)c2Cl)c1=O	Mcl1-Bid inh 92.0, Mcl1-Noxa inh 106.3 (no result: Bcl-xL primary, MCL1-BIM inh, GLD-1 RNA inh)
Cn1c2c(c(=O)n(C)c1=O)C(NS(=O)(=O)c1ccc(Cl)cc1)(C(F)(F)F)C(=O)N2 (stereo unspecified)	Mcl1-Noxa inh 53.1
O=C(Nc1ccc(Br)cc1C(=O)O)c1ccc2c(c1)C(=O)N(Cc1ccccc1)C2=O	none (no result: Mcl1-Bid inh, Mcl-1 Bim block, Mcl1-Noxa inh)
CC(C)(C)c1cc(C(=O)N/N=C/c2ccc(-c3ccccc3[N+](=O)[O-])o2)n[nH]1	Bcl-xL primary 47.8, MCL1-BIM inh 42.3, GLD-1 RNA inh 75.4 (no result: Mcl1-Bid inh, Mcl-1 Bim block, Mcl1-Noxa inh)
O=c1cc(O)c2sc(Nc3ccc(Cl)c(F)c3)nc2[nH]1	Mcl1-Noxa inh 51.0 (no result: Mcl-1 Bim block)
N=C1S/C(=C\c2ccco2)C(=O)N1c1ccc2c(c1)OCO2	Mcl1-Noxa inh 84
Cc1n[nH]c(=S)n(NC(=O)/C=C/C(=O)Nn2c(=S)[nH]nc(C)c2=O)c1=O	Mcl1-Noxa inh 86.9 (no result: Bcl-xL primary, MCL1-BIM inh, GLD-1 RNA inh)
COc1ccc(CCNc2nc(=S)[nH]c3cc(OC)c(OC)cc23)cc1OC	Mcl1-Noxa inh 80.1
CC(C)(C)Nc1nc(Cl)nc(NCc2ccccc2)n1	none (no result: Mcl-1 Bim block)
Cc1ccc(NC(=O)C2CCN(c3ncnc4c3nc3n4CCCCC3)CC2)cc1Cl	none (no result: Mcl1-Bid inh, Mcl-1 Bim block, Mcl1-Noxa inh)
Cn1c(N)c(C(=O)NCc2ccccc2)sc1=S	Bcl-xL primary 33.5
O=C(Nc1ccc(N2CCOCC2)c([N+](=O)[O-])c1)c1ccco1	none
Oc1ccc(-c2nc(-c3ccc(O)c(O)c3)cs2)cc1	Mcl1-Noxa inh 59.0
CCOc1cc(/C=C(/C#N)c2nc3ccccc3[nH]2)ccc1OCc1ccc(C(=O)O)o1	Mcl1-Noxa inh 51.5
CCOc1ccc(NC(=O)CSc2nnc(-c3ccccc3Cl)n2Cc2ccco2)cc1	none
COc1ccccc1/C=C/C(C)=O	none
Cc1occc1C(=O)Nc1ccc([N+](=O)[O-])cc1Br	none (no result: Mcl1-Bid inh, Mcl-1 Bim block, Mcl1-Noxa inh)
O=[N+]([O-])c1ccc(Cl)c2c1C1C=CCC1C(c1ccccn1)N2 (stereo unspecified)	none
O=C(NCCN1CCOCC1)c1cc2cc(Br)ccc2oc1=O	none
Cc1ccc2[nH]c(=O)c(C(c3nnnn3CC3CCCO3)N3CCc4ccccc4C3)cc2c1 (stereo unspecified)	none
CC(C)CN1CCN(CC#Cc2ccccc2)CC1CCO (stereo unspecified)	none
COCCNC(=O)c1noc2c1CCc1cc(OC)ccc1-2	Mcl1-Noxa inh 64.6
CCc1ccc(C(=O)NC2CCCCC2)s1	Mcl1-Bid inh 61
CCc1nnc(NC(=O)c2ccc(-c3ccccc3Cl)o2)s1	Mcl1-Bid inh 53
COc1ccc(OC)c([N+](=O)[O-])c1C(N)=O	Mcl1-Noxa inh 56
COc1ccc(-n2c(O)c(/C=N/Nc3nc(C)cc(C)n3)c3ccccc3c2=O)cc1OC	none
Cc1cc2cc(C(c3nnnn3Cc3ccccc3)N3CCc4ccccc43)c(=O)[nH]c2cc1C (stereo unspecified)	Bcl-xL primary 31.2
Cc1ccc(/C=N/NC(=O)c2c[nH]c3ccccc23)o1	none
CCn1c(COc2cccc(C)c2)nnc1SCC(=O)CC(=O)Nc1ccccc1OC	none
Cc1cc(C(=O)N/N=C/c2ccc(O)c([N+](=O)[O-])c2)n[nH]1	none
COc1ccc2c3c([nH]c2c1)[C@H]1C[C@H]2[C@H](C[C@@H](O)[C@H](OC)[C@H]2C(=O)O)CN1CC3	none (no result: Mcl1-Bid inh, Mcl-1 Bim block, Mcl1-Noxa inh)
O=C(O)c1ccc(-n2cccn2)nc1	none
COc1cccc(N2CCN(C3CC(=O)N(c4ccc(Cl)c(Cl)c4)C3=O)CC2)c1 (stereo unspecified)	Mcl1-Bid inh 59
CCOC(=O)NC(=O)/C(C#N)=C/c1ccc(N(C)C)cc1	Mcl1-Bid inh 82 (no result: Mcl-1 Bim block)
CCC(=O)Nc1ccc(NC(=O)CN2CCCC(C)C2)c(Cl)c1 (stereo unspecified)	none
COc1ccc(CN2C(=O)/C(=C/c3ccc(-c4ccc(Cl)c(C(=O)O)c4)o3)SC2=S)cc1	Mcl1-Bid inh 99, Mcl1-Noxa inh 92 (no result: Bcl-xL primary, MCL1-BIM inh, GLD-1 RNA inh)
O=C1OC(Nc2ncccn2)c2ccccc21 (stereo unspecified)	none
Cc1ccc(S(=O)(=O)Nc2nc3ccccc3nc2NCc2ccco2)cc1	Bcl-xL primary 40, MCL1-BIM inh 43
CCn1c(SCC(=O)N2CCOCC2)nc2oc3c(Cl)cc(Cl)cc3c(=O)c2c1=O	Mcl1-Noxa inh 54
COc1cc(/C=C(\C#N)c2nc3ccccc3s2)ccc1OCC(=O)Nc1ccccc1	Mcl1-Bid inh 78.3
CCN(CC)S(=O)(=O)c1cc(NC(=O)Cn2ncc(Cl)c(Cl)c2=O)ccc1C	Mcl1-Noxa inh 78 (no result: Mcl-1 Bim block)
Cc1ccccc1NC(=O)COC(=O)c1ccc(S(=O)(=O)N2CCCC2)cc1	none (no result: Mcl1-Bid inh, Mcl-1 Bim block, Mcl1-Noxa inh)
COC(=O)c1c(NC(=O)/C=C/C(=O)O)sc(Cc2ccccc2)c1C	none
Cc1ccc(S(=O)(=O)Nc2csc(C)c2C(=O)O)cc1	Mcl1-Noxa inh 54.2 (no result: Mcl-1 Bim block)
